# Data from the supplement of paper PMC4022240.
# ± gives the standard deviation.
# Key:
# Test in all cases: peptide microarray binding signal (635 nm), min-max normalized on array (fraction of array maximum); higher = stronger binding
# [1] = target: T1, HaloTag-ATRX ADD domain (163-292)
# T1 chain: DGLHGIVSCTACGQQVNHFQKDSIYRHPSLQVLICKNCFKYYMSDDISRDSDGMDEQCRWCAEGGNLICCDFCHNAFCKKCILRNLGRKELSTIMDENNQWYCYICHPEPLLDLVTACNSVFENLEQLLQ
# Summary of the method: (§1)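 Within each library, mean intensities of triplicate spots were min-max scaled to give the binding signal. The spots were histone 13-mer peptide–cellulose conjugates on nitrocellulose with a Cy3 tracer, blocked overnight at 4°C. They were then probed for 1 h at 4°C using biotin-labelled HaloTag reader fusions (10 nM to 1 μM) with streptavidin-Alexa Fluor 647 or rabbit histone antibodies (1:10,000 to 1:2,000) with anti-rabbit Alexa 647, and scanned at 635 nm for signal and 532 nm for misprints on an Axon GenePix 4000B.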
# [2] = target: HaloTag-ING2 PHD (mouse Ing2 200-280)
# Summary of the method: as §1
# [3] = target: anti-H3K4me3 antibody ab8580
# Summary of the method: as §1
# [4] = target: anti-H3K9me3 antibody ab8898
# Summary of the method: as §1
# [5] = peptide region: H3 1-13, peptide modifications: H3T6ph H3R8cit, binder concentration: 1:2,000 dilution
# [6] = peptide region: H3 1-13, peptide modifications: H3T6ph H3R8cit, binder concentration: 1:10,000 dilution
# [7] = peptide region: H3 5-17, peptide modifications: H3K9me1 H3K14me3, binder concentration: 1:2,000 dilution
# [8] = peptide region: H3 5-17, peptide modifications: H3K9me1 H3K14me3, binder concentration: 1:10,000 dilution
# [9] = peptide region: H3 1-13, peptide modifications: H3T6ph H3R8me2a, binder concentration: 1:2,000 dilution
# [10] = peptide region: H3 1-13, peptide modifications: H3T6ph H3R8me2a, binder concentration: 1:10,000 dilution
# [11] = peptide region: H3 1-13, peptide modifications: H3T6ph H3K9me3, binder concentration: 1:2,000 dilution
# [12] = peptide region: H3 1-13, peptide modifications: H3T6ph H3K9me3, binder concentration: 1:10,000 dilution
# [13] = peptide region: H3 5-17, peptide modifications: H3K9me1 H3S10ph, binder concentration: 1:2,000 dilution
# [14] = peptide region: H3 5-17, peptide modifications: H3K9me1 H3S10ph, binder concentration: 1:10,000 dilution
# [15] = peptide region: H3 5-17, peptide modifications: H3K9ac H3K14ac, binder concentration: 1:2,000 dilution
# [16] = peptide region: H3 5-17, peptide modifications: H3K9ac H3K14ac, binder concentration: 1:10,000 dilution
# [17] = peptide region: H3 5-17, peptide modifications: H3K9ac H3S10ph, binder concentration: 1:2,000 dilution
# [18] = peptide region: H3 5-17, peptide modifications: H3K9ac H3S10ph, binder concentration: 1:10,000 dilution
# [19] = peptide region: H3 1-13, peptide modifications: H3T6ph H3R8me2s, binder concentration: 1:2,000 dilution
# [20] = peptide region: H3 1-13, peptide modifications: H3T6ph H3R8me2s, binder concentration: 1:10,000 dilution
# [21] = peptide region: H3 5-17, binder concentration: 1:2,000 dilution
# [22] = peptide region: H3 5-17, binder concentration: 1:10,000 dilution
# [23] = peptide region: H3 5-17, peptide modifications: H3K9ac H3K14me2, binder concentration: 1:2,000 dilution
# [24] = peptide region: H3 5-17, peptide modifications: H3K9ac H3K14me2, binder concentration: 1:10,000 dilution
binder,measurement,setting,value
ARTKQTARKSTGG [H3 1-13 A R T K Q Tph A Rcit K S T G G],peptide microarray binding signal,"[1]; peptide region: H3 1-13, peptide modifications: H3T6ph H3R8cit, binder concentration: 50 nM",0.00461 ± 9.2e-05
same,peptide microarray binding signal,"[1]; peptide region: H3 1-13, peptide modifications: H3T6ph H3R8cit, binder concentration: 500 nM",0.00667 ± 0.00019
same,peptide microarray binding signal,"[2]; peptide region: H3 1-13, peptide modifications: H3T6ph H3R8cit, binder concentration: 10 nM",0.004536 ± 4e-05
same,peptide microarray binding signal,"[2]; peptide region: H3 1-13, peptide modifications: H3T6ph H3R8cit, binder concentration: 100 nM",0.00652 ± 0.00029
same,peptide microarray binding signal,[3]; [5],0.000396
same,peptide microarray binding signal,[3]; [6],0.000114 ± 1.3e-06
same,peptide microarray binding signal,[4]; [5],0.000332 ± 8.8e-06
same,peptide microarray binding signal,[4]; [6],0.000807 ± 2.5e-05
QTARKSTGGKAPR [H3 5-17 Q T A R Kme S T G G Kme3 A P R],peptide microarray binding signal,"[1]; peptide region: H3 5-17, peptide modifications: H3K9me1 H3K14me3, binder concentration: 50 nM",0.00611 ± 0.00085
same,peptide microarray binding signal,"[1]; peptide region: H3 5-17, peptide modifications: H3K9me1 H3K14me3, binder concentration: 500 nM",0.011 ± 0.0017
same,peptide microarray binding signal,"[2]; peptide region: H3 5-17, peptide modifications: H3K9me1 H3K14me3, binder concentration: 10 nM",0.018 ± 0.003
same,peptide microarray binding signal,"[2]; peptide region: H3 5-17, peptide modifications: H3K9me1 H3K14me3, binder concentration: 100 nM",0.00935 ± 0.0036
same,peptide microarray binding signal,[3]; [7],0.0233 ± 0.01
same,peptide microarray binding signal,[3]; [8],0.0338 ± 0.015
same,peptide microarray binding signal,[4]; [7],0.0215 ± 0.0054
same,peptide microarray binding signal,[4]; [8],0.016 ± 0.0043
ARTKQTARKSTGG [H3 1-13 A R T K Q Tph A Rme2a K S T G G],peptide microarray binding signal,"[1]; peptide region: H3 1-13, peptide modifications: H3T6ph H3R8me2a, binder concentration: 50 nM",0.00677 ± 0.00082
same,peptide microarray binding signal,"[1]; peptide region: H3 1-13, peptide modifications: H3T6ph H3R8me2a, binder concentration: 500 nM",0.0179 ± 0.002
same,peptide microarray binding signal,"[2]; peptide region: H3 1-13, peptide modifications: H3T6ph H3R8me2a, binder concentration: 10 nM",0.00961 ± 0.00061
same,peptide microarray binding signal,"[2]; peptide region: H3 1-13, peptide modifications: H3T6ph H3R8me2a, binder concentration: 100 nM",0.054 ± 0.0051
same,peptide microarray binding signal,[3]; [9],0.00166 ± 0.00015
same,peptide microarray binding signal,[3]; [10],0.0012 ± 1.2e-05
same,peptide microarray binding signal,[4]; [9],0.00384 ± 0.00058
same,peptide microarray binding signal,[4]; [10],0.00185 ± 6.1e-05
ARTKQTARKSTGG [H3 1-13 A R T K Q Tph A R Kme3 S T G G],peptide microarray binding signal,"[1]; peptide region: H3 1-13, peptide modifications: H3T6ph H3K9me3, binder concentration: 50 nM",0.007335 ± 6.2e-05
same,peptide microarray binding signal,"[1]; peptide region: H3 1-13, peptide modifications: H3T6ph H3K9me3, binder concentration: 500 nM",0.01343 ± 9.1e-05
same,peptide microarray binding signal,"[2]; peptide region: H3 1-13, peptide modifications: H3T6ph H3K9me3, binder concentration: 10 nM",0.0229 ± 0.0005
same,peptide microarray binding signal,"[2]; peptide region: H3 1-13, peptide modifications: H3T6ph H3K9me3, binder concentration: 100 nM",0.0339 ± 0.003
same,peptide microarray binding signal,[3]; [11],0.0494 ± 0.0093
same,peptide microarray binding signal,[3]; [12],0.0422 ± 0.0078
same,peptide microarray binding signal,[4]; [11],0.269 ± 0.024
same,peptide microarray binding signal,[4]; [12],0.17 ± 0.021
QTARKSTGGKAPR [H3 5-17 Q T A R Kme Sph T G G K A P R],peptide microarray binding signal,"[1]; peptide region: H3 5-17, peptide modifications: H3K9me1 H3S10ph, binder concentration: 50 nM",0.0069 ± 0.00042
same,peptide microarray binding signal,"[1]; peptide region: H3 5-17, peptide modifications: H3K9me1 H3S10ph, binder concentration: 500 nM",0.0164 ± 0.0026
same,peptide microarray binding signal,"[2]; peptide region: H3 5-17, peptide modifications: H3K9me1 H3S10ph, binder concentration: 10 nM",0.0181 ± 0.0013
same,peptide microarray binding signal,"[2]; peptide region: H3 5-17, peptide modifications: H3K9me1 H3S10ph, binder concentration: 100 nM",0.0405 ± 0.00099
same,peptide microarray binding signal,[3]; [13],0.00281 ± 0.00031
same,peptide microarray binding signal,[3]; [14],0.0028 ± 0.00019
same,peptide microarray binding signal,[4]; [13],0.0251 ± 0.0037
same,peptide microarray binding signal,[4]; [14],0.00865 ± 0.0014
QTARKSTGGKAPR [H3 5-17 Q T A R Kac S T G G Kac A P R],peptide microarray binding signal,"[1]; peptide region: H3 5-17, peptide modifications: H3K9ac H3K14ac, binder concentration: 50 nM",0.0318 ± 0.0049
same,peptide microarray binding signal,"[1]; peptide region: H3 5-17, peptide modifications: H3K9ac H3K14ac, binder concentration: 500 nM",0.0984 ± 0.027
same,peptide microarray binding signal,"[2]; peptide region: H3 5-17, peptide modifications: H3K9ac H3K14ac, binder concentration: 10 nM",0.0862 ± 0.034
same,peptide microarray binding signal,"[2]; peptide region: H3 5-17, peptide modifications: H3K9ac H3K14ac, binder concentration: 100 nM",0.048 ± 0.023
same,peptide microarray binding signal,[3]; [15],0.0141 ± 0.0045
same,peptide microarray binding signal,[3]; [16],0.0234 ± 0.0064
same,peptide microarray binding signal,[4]; [15],0.03 ± 0.0085
same,peptide microarray binding signal,[4]; [16],0.0332 ± 0.014
QTARKSTGGKAPR [H3 5-17 Q T A R Kac Sph T G G K A P R],peptide microarray binding signal,"[1]; peptide region: H3 5-17, peptide modifications: H3K9ac H3S10ph, binder concentration: 50 nM",0.00592 ± 8.9e-05
same,peptide microarray binding signal,"[1]; peptide region: H3 5-17, peptide modifications: H3K9ac H3S10ph, binder concentration: 500 nM",0.0176 ± 0.0016
same,peptide microarray binding signal,"[2]; peptide region: H3 5-17, peptide modifications: H3K9ac H3S10ph, binder concentration: 10 nM",0.00507 ± 0.00017
same,peptide microarray binding signal,"[2]; peptide region: H3 5-17, peptide modifications: H3K9ac H3S10ph, binder concentration: 100 nM",0.0274 ± 0.0063
same,peptide microarray binding signal,[3]; [17],0.0005474 ± 5.3e-06
same,peptide microarray binding signal,[3]; [18],0.000514 ± 1.5e-05
same,peptide microarray binding signal,[4]; [17],0.00667 ± 0.00058
same,peptide microarray binding signal,[4]; [18],0.00265 ± 0.00012
ARTKQTARKSTGG [H3 1-13 A R T K Q Tph A Rme2s K S T G G],peptide microarray binding signal,"[1]; peptide region: H3 1-13, peptide modifications: H3T6ph H3R8me2s, binder concentration: 50 nM",0.0201 ± 0.0019
same,peptide microarray binding signal,"[1]; peptide region: H3 1-13, peptide modifications: H3T6ph H3R8me2s, binder concentration: 500 nM",0.0152 ± 0.0026
same,peptide microarray binding signal,"[2]; peptide region: H3 1-13, peptide modifications: H3T6ph H3R8me2s, binder concentration: 10 nM",0.0119 ± 0.00043
same,peptide microarray binding signal,"[2]; peptide region: H3 1-13, peptide modifications: H3T6ph H3R8me2s, binder concentration: 100 nM",0.0145 ± 0.00066
same,peptide microarray binding signal,[3]; [19],0.00287 ± 9.2e-05
same,peptide microarray binding signal,[3]; [20],0.000571
same,peptide microarray binding signal,[4]; [19],0.0029 ± 6.7e-05
same,peptide microarray binding signal,[4]; [20],0.00646 ± 0.0018
QTARKSTGGKAPR [H3 5-17 Q T A R K S T G G K A P R],peptide microarray binding signal,"[1]; peptide region: H3 5-17, binder concentration: 50 nM",0.00796 ± 0.00026
same,peptide microarray binding signal,"[1]; peptide region: H3 5-17, binder concentration: 500 nM",0.00462 ± 0.00035
same,peptide microarray binding signal,"[2]; peptide region: H3 5-17, binder concentration: 10 nM",0.00376 ± 7.2e-05
same,peptide microarray binding signal,"[2]; peptide region: H3 5-17, binder concentration: 100 nM",0.00489 ± 0.00045
same,peptide microarray binding signal,[3]; [21],0.000982 ± 8.5e-05
same,peptide microarray binding signal,[3]; [22],0.00143 ± 0.00013
same,peptide microarray binding signal,[4]; [21],0.00242 ± 0.0011
same,peptide microarray binding signal,[4]; [22],0.00265 ± 0.00021
QTARKSTGGKAPR [H3 5-17 Q T A R Kac S T G G Kme2 A P R],peptide microarray binding signal,"[1]; peptide region: H3 5-17, peptide modifications: H3K9ac H3K14me2, binder concentration: 50 nM",0.00746 ± 0.00033
same,peptide microarray binding signal,"[1]; peptide region: H3 5-17, peptide modifications: H3K9ac H3K14me2, binder concentration: 500 nM",0.0201 ± 0.0018
same,peptide microarray binding signal,"[2]; peptide region: H3 5-17, peptide modifications: H3K9ac H3K14me2, binder concentration: 10 nM",0.0147 ± 0.0015
same,peptide microarray binding signal,"[2]; peptide region: H3 5-17, peptide modifications: H3K9ac H3K14me2, binder concentration: 100 nM",0.0485 ± 0.015
same,peptide microarray binding signal,[3]; [23],0.0108 ± 0.00077
same,peptide microarray binding signal,[3]; [24],0.00468 ± 0.00039
same,peptide microarray binding signal,[4]; [23],0.0189 ± 0.00074
same,peptide microarray binding signal,[4]; [24],0.406 ± 0.064
